Laboratory results published in the supplement of paper PMC8728848.
The full list was thinned out, with the strongest signals kept by preference.

Tests used:
Assay in all cases: glycan array binding signal (z-score within array); higher = stronger binding
Settings in all cases: glycan notation: IUPAC condensed, linker removed
[1] = biological target: Fuc(a1-2)Gal(b1-3)[Fuc(a1-4)]GlcNAc(b1-2)Man(a1-3)[Fuc(a1-2)Gal(b1-3)[Fuc(a1-4)]GlcNAc(b1-2)Man(a1-3)]Man(b1-4)GlcNAc(b1-4)GlcNAc
Method in brief: (§1)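 From the Consortium for Functional Glycomics database, 3228 arrays were curated, keeping only those whose protein sequence was available. Binding is given as a within-array Z-score averaged across arrays sharing a protein sequence and across linkers. Negative Z-scores can be read as non-binding.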

[2] = biological target: Fuc(a1-2)Gal(b1-4)Fuc(a1-3)]GlcNAc(b1-2)Man(a1-3)[Fuc(a1-2)Gal(b1-4)[Fuc(a1-3)]GlcNAc(b1-2)Man(a1-6)]Man(b1-4)GlcNAc(b1-4)GlcNAc
Method in brief: as §1

[3] = biological target: Fuc(a1-2)Gal(b1-4)GlcNAc(b1-2)Man(a1-3)[Fuc(a1-2)Gal(b1-4)GlcNAc(b1-2)Man(a1-6)]Man(b1-4)GlcNAc(b1-4)[Fuc(a1-6)]GlcNAc
Method in brief: as §1

[4] = biological target: Fuc(a1-2)Gal(b1-4)[Fuc(a1-3)]GlcNAc
Method in brief: as §1

[5] = biological target: Fuc(a1-2)Gal(b1-4)[Fuc(a1-3)]GlcNAc(b1-2)Man(a1-3)[Fuc(a1-2)Gal(b1-4)[Fuc(a1-3)]GlcNAc(b1-2)Man(a1-6)]Man(b1-4)GlcNAc(b1-4)GlcNAc
Method in brief: as §1

[6] = biological target: Fuc(a1-2)[GalNAc(a1-3)]Gal(b1-3)GalNAc(a1-3)[Fuc(a1-2)]Gal(b1-4)GlcNAc
Method in brief: as §1

[7] = biological target: Fuc(a1-2)[GalNAc(a1-3)]Gal(b1-3)GalNAc(b1-3)Gal(a1-4)Gal(b1-4)Glc
Method in brief: as §1

[8] = biological target: Fuc(a1-2)[GalNAc(a1-3)]Gal(b1-4)GlcNAc(b1-3)Gal(b1-4)GlcNAc
Method in brief: as §1

[9] = biological target: Fuc(a1-2)[GalNAc(a1-3)]Gal(b1-4)GlcNAc(b1-3)Gal(b1-4)GlcNAc(b1-3)Gal(b1-4)GlcNAc
Method in brief: as §1

[10] = biological target: Fuc(a1-2)[GalNAc(a1-3)]Gal(b1-4)GlcNAc(b1-6)GalNAc
Method in brief: as §1

[11] = biological target: Fuc(a1-2)[GalNAc(a1-4)]Gal(b1-4)GlcNAc
Method in brief: as §1

[12] = biological target: Fuc(a1-3)[Gal(b1-4)]GlcNAc(b1-4)Gal(b1-4)[Fuc(a1-3)]GlcNAc(b1-4)Gal(b1-4)[Fuc(a1-3)]GlcNAc
Method in brief: as §1

[13] = biological target: Fuc(a1-3)[Gal(b1-4)]GlcNAc(b1-6)[Gal(b1-3)GlcNAc(b1-3)]Gal(b1-4)Glc
Method in brief: as §1

[14] = biological target: Gal(a1-3)Gal(b1-4)Glc
Method in brief: as §1

[15] = biological target: Gal(b1-2)Gal
Method in brief: as §1

[16] = biological target: Gal(b1-3)Gal(b1-4)GlcNAc(b1-2)Man(a1-3)[Gal(b1-3)Gal(b1-4)GlcNAc(b1-2)Man(a1-6)]Man(b1-4)GlcNAc(b1-4)GlcNAc
Method in brief: as §1

[17] = biological target: Gal(b1-3)GlcNAc(b1-2)Man
Method in brief: as §1

[18] = biological target: Gal(b1-3)GlcNAc(b1-3)Gal(b1-4)GlcNAc(b1-6)[Gal(b1-3)GlcNAc(b1-3)]Gal(b1-4)Glc
Method in brief: as §1

[19] = biological target: Gal(b1-3)[Fuc(a1-4)]GlcNAc(b1-2)Man(a1-3)[Gal(b1-3)[Fuc(a1-4)]GlcNAc(b1-2)Man(a1-6)]Man(b1-4)GlcNAc(b1-4)[Fuc(a1-6)]GlcNAc
Method in brief: as §1

[20] = biological target: Gal(b1-3)[GlcNAc(b1-6)]GalNAc
Method in brief: as §1

[21] = biological target: Gal(b1-3)[Neu5Ac(b2-6)]GalNAc
Method in brief: as §1

[22] = biological target: Gal(b1-4)GlcNAc(b1-2)Man(a1-6)[GlcNAc(b1-2)Man(a1-3)]Man(b1-4)GlcNAc(b1-4)GlcNAc
Method in brief: as §1

[23] = biological target: Gal(b1-4)GlcNAc(b1-2)[Gal(b1-4)GlcNAc(b1-6)]Man(a1-6)[GlcNAc(b1-4)][Gal(b1-4)GlcNAc(b1-2)[Gal(b1-4)GlcNAc(b1-4)]Man(a1-3)]Man(b1-4)GlcNAc(b1-4)[Fuc(a1-6)]GlcNAc
Method in brief: as §1

[24] = biological target: Gal(b1-4)GlcNAc(b1-3)Gal(b1-4)GlcNAc(b1-3)Gal(b1-4)GlcNAc(b1-2)[Gal(b1-4)GlcNAc(b1-3)Gal(b1-4)GlcNAc(b1-3)Gal(b1-4)GlcNAc(b1-6)]Man(a1-6)[Gal(b1-4)GlcNAc(b1-3)Gal(b1-4)GlcNAc(b1-3)Gal(b1-4)GlcNAc(b1-2)Man(a1-3)]Man(b1-4)GlcNAc(b1-4)[Fuc(a1-6)]GlcNAc
Method in brief: as §1

[25] = biological target: Gal(b1-4)GlcNAc(b1-3)Gal(b1-4)GlcNAc(b1-3)Gal(b1-4)GlcNAc(b1-3)Gal(b1-4)GlcNAc(b1-3)Gal(b1-4)GlcNAc(b1-2)Man(a1-3)[Gal(b1-4)GlcNAc(b1-3)Gal(b1-4)GlcNAc(b1-3)Gal(b1-4)GlcNAc(b1-3)Gal(b1-4)GlcNAc(b1-3)Gal(b1-4)GlcNAc(b1-2)Man(a1-6)]Man(b1-4)GlcNAc(b1-4)[Fuc(a1-6)]GlcNAc
Method in brief: as §1

[26] = biological target: Gal3S6S(b1-4)GlcNAc
Method in brief: as §1

[27] = biological target: Gal4S(b1-4)GlcNAc
Method in brief: as §1

[28] = biological target: Gal6S(b1-3)GlcNAc6S
Method in brief: as §1

[29] = biological target: GalNAc(a1-3)Gal
Method in brief: as §1

[30] = biological target: GalNAc(a1-3)GalNAc
Method in brief: as §1

B1: HPA (Helix pomatia), Q575S3 (protein)
chain: MWAHLTGLLLICALSLSAAQRAQTGEIDCGSDSSWPKDPSDNPNRDNTREIVKHVTFSPQFCREPKVILSVTTLDAEHTKNLRYEARLKSVSPSGLSASCYSWHDGTIYRMKLSWLAVED
glycan array binding signal (z-score) [1]: -0.229 | glycan array binding signal (z-score) [2]: -0.186 | glycan array binding signal (z-score) [3]: -0.229 | glycan array binding signal (z-score) [4]: -0.264 | glycan array binding signal (z-score) [5]: -0.221 | glycan array binding signal (z-score) [6]: 4.9 | glycan array binding signal (z-score) [7]: 4.46 | glycan array binding signal (z-score) [8]: 4.44 | glycan array binding signal (z-score) [9]: 4.28 | glycan array binding signal (z-score) [10]: 2.54 | glycan array binding signal (z-score) [11]: 5.52 | glycan array binding signal (z-score) [12]: -0.271 | glycan array binding signal (z-score) [13]: -0.251 | glycan array binding signal (z-score) [14]: -0.261 | glycan array binding signal (z-score) [15]: -0.259 | glycan array binding signal (z-score) [16]: -0.266 | glycan array binding signal (z-score) [17]: 0.558 | glycan array binding signal (z-score) [18]: -0.246 | glycan array binding signal (z-score) [19]: -0.227 | glycan array binding signal (z-score) [20]: -0.265 | glycan array binding signal (z-score) [21]: -0.268 | glycan array binding signal (z-score) [22]: -0.239 | glycan array binding signal (z-score) [23]: -0.252 | glycan array binding signal (z-score) [24]: -0.25 | glycan array binding signal (z-score) [25]: -0.253 | glycan array binding signal (z-score) [26]: -0.266 | glycan array binding signal (z-score) [27]: -0.267 | glycan array binding signal (z-score) [28]: -0.242 | glycan array binding signal (z-score) [29]: 4.18 | glycan array binding signal (z-score) [30]: 4.53
